Screening data deposited in PubChem BioAssay by National Center for Advancing Translational Sciences (NCATS).
Nrf2 block: Nrf2 qHTS screen for inhibitors; 360,000 tested, 2.1% active; Potency, µM (highest dose often 46 µM), for inactives: top-dose activity change, negative = inhibition, most hits filed as inhibitors; AID 504444, 2011; A549 ARE-Fluc reporter, luciferase luminescence, 18-24 h; note: % is set by controls: 0 for no effect and ±100 for the full control effect; nearly all actives have a fitted effect of over 60% in size
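Nrf2 activity is the BugLite luminescence, read 15 min after reagent at room temperature, following CellTiter-Fluor cytotoxicity readout (30 min, 37C). Compound titrations were applied for 18-24 h to 5000 A549 ARE_Fluc cells/well in 5% FBS OPTI-MEM.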
ELG1 DNA repair: qHTS screen for small molecules that inhibit ELG1-dependent DNA repair in human embryonic kidney (HEK293T) cells expressing luciferase-tagged ELG1. Potency, µM (doses to about 46.1 µM), without a hit: at the top dose activity change, negative = inhibition, actives largely listed as inhibitors. 330,000 tested, 2.3% active. HEK293T ELG1-luciferase reporter, luminescence, 16 h; DNA damage induced by 5-fluorouridine; note: % is set by controls: 0 for no effect and ±100 for the full control effect; nearly all actives have a fitted effect of over 55% in size
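Luminescence from the luciferase reporter, measured 30 min after ONE-Glo reagent at room temperature, was the read-out. Beforehand, 2,000 cells per well were exposed for 16 hr at 37 °C to 5-fluorouridine together with compound or vehicle.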
A549 tox: Nrf2 qHTS screen for inhibitors: counterscreen for cytotoxicity; Potency, µM (titrated, usually from 46 µM), inactives show top-dose activity change, negative = cytotoxicity, most hits filed as inhibitors; 390,000 tested, 0.16% active; A549 ARE-Fluc cells, CellTiter-Fluor viability, 18-24 h; note: % is set by controls: 0 for no effect and ±100 for the full control effect
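A549 ARE_Fluc cells in 5% FBS OPTI-MEM were exposed to compounds in concentration-response for 18-24 h at 37 deg C. Viability was read by CellTiter-Fluor fluorescence (Ex 405/Em 525) after 30 min, before the luciferase read.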
Nrf2 activator: qHTS of Nrf2 Activators. AREc32 ARE-luciferase reporter (MCF7-derived line), luminescence, 24 h. 410,000 tested, 0.31% active. Potency, µM (series often up to 46.1 µM), for inactives: at the top dose activation, actives largely listed as activators; note: % of control where 0% means no effect; nearly all actives have a fitted effect of over 65% in size
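Nrf2 activation is followed as ARE-luciferase induction in the AREc32 line after one day of compound treatment; luminescence is read with Steady-Glo.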
* marks the source's active call; other numbers are inactive results; ? = inconclusive; nt = no result shown; [ ] = remark or other dose. Only some compounds are listed: those with a hit (about 3.7% of all), similar ones and a draw of the others. Calls come from the whole dose curve; as a rule, active = well fitted curve in the direction sought with a large enough effect; inconclusive = small, poorly fitted or top-dose-only effect, or another doubt; inactive = no such curve, though single readings can be large; an effect the other way counts as inactive or inconclusive. Potency is the fitted concentration of half-maximal effect.

SMILES	Nrf2 block	ELG1 DNA repair	A549 tox	Nrf2 activator
COc1cc(OC)cc(C(=O)NNC(=O)c2ccc(S(=O)(=O)N(C)c3ccccc3OC)cc2)c1	-14.4%	14.6µM*	0.4%	-0.6%
CCNc1nc(NC(C)C)nc(N(C#N)CCOc2ccc(Cl)cc2Cl)n1	9.2µM*	?	nt	3.8%
COC(=O)c1c(NC(=O)c2ccccc2)sc(C(N)=O)c1C	?	-7.6%	-5.7%	1µM*
CSc1cccc(NC(=O)C(C)C)c1	1.4%	-1.1%	0.0%	1.3%
C=CCN1C(c2cccc(C(F)(F)F)c2)=CS/C1=C(\C#N)c1nnc(N2CCOCC2)n1-c1ccccc1	nt	nt	nt	-0.1%
CCCCCCCOC(=O)C1=C(C)Nc2ncnn2C1c1cccs1 (stereo not drawn)	25.9µM*	?	-5.3%	-0.9%
COc1cccc(/C=N/NC(=O)c2oc3nc(-c4ccccc4)cc(-c4ccco4)c3c2N)c1	?	16.4µM*	7.0%	9.4%
COc1ccc(CSc2nnnn2-c2ccccc2)cc1	-14.9%	-4.2%	-2.2%	-0.8%
COc1cccc(NC(=O)CN(C)C(=O)c2ccc(-c3cccc(C(F)(F)F)c3)o2)c1	-17.1%	-3.3%	-8.0%	0.7%
CN1CCN(c2ncnc3c2[nH]c2ccc(F)cc23)CC1	-5.8%	-11.6%	2.5%	5.4%
c1ccc2sc(C3CCN(Cc4nnnn4Cc4ccc5c(c4)OCO5)CC3)nc2c1	?	?	1.7%	-0.2%
COc1cccc(NS(=O)(=O)c2ccc3[nH]cc(C(=O)NCCC(C)C)c(=O)c3c2)c1	16.4µM*	18.4µM*	-14.7%	3.5%
CCN(CC)C(=O)CSc1nnc2nnc3cc(OC)ccc3n12	18.4µM*	-9.4%	?	4.2%
CCOCCCNC(=O)/C(C#N)=C/c1cc(OC)c(O)c([N+](=O)[O-])c1	-4.5%	17.4%	18.4µM*	3.1%
c1cn2c(-c3ccoc3)cncc2n1	nt	nt	nt	-0.9%
COc1ccc(COC(=O)CNC(=O)C2CCCCC2)cc1F	-4.2%	0.0%	2.3%	-0.6%
O=C(c1ccco1)N1CCN(c2ncnc3c2nnn3Cc2ccccc2Cl)CC1	?	23.1µM*	0.5%	0.5%
CN=C1S/C(=C\c2ccc(N3CCOCC3)cc2C)C(=O)N1C	0.3%	8.2µM*	-3.1%	3.4%
COc1cccc(CN(C(=O)Cc2c[nH]c3ccccc23)C(C(=O)NC2CCCCC2)c2cccs2)c1 (stereo not drawn)	-20.9%	18.4µM*	-5.6%	-0.1%
Cc1ccc(C)c(Nc2nc3nonc3nc2Nc2cccc(C)c2C)c1	5.8µM*	nt	?	0.8%
CC1CCCCN1S(=O)(=O)c1ccc(C(=O)Nc2nnc(-c3ccncc3)o2)cc1 (stereo not drawn)	?	?	-5.6%	-0.1%
Fc1ccc(Nc2nc(NCc3ccco3)c3ccccc3n2)cc1	18.4µM*	23.1µM*	-11.2%	-1.0%
CC(C)(C)c1ccc(Cn2c(Cc3ccccc3)nc3ccccc32)cc1	23.1µM*	nt	-10.7%	4.0%
Cc1c(CC(=O)NCCc2ccc(Cl)cc2)c(=O)oc2c(C)c3occ(C(C)(C)C)c3cc12	-0.5%	nt	-20.1%	-0.6%
COc1ccc(NS(=O)(=O)c2ccc(C)c(C(=O)NCc3ccccc3CN3CCCC3)c2)cc1	nt	nt	nt	-0.2%
SMILES	Nrf2 block	ELG1 DNA repair	A549 tox	Nrf2 activator
Cc1ccc(S(=O)(=O)N2CCOCC2)cc1NC(=O)CNC1CCCC1	6.7%	-8.9%	1.0%	-0.8%
COc1ccccc1NC(=S)N(Cc1ccco1)Cc1cc2cc(C)cc(C)c2[nH]c1=O	?	11.6µM*	-12.8%	2.2%
Cc1cccc(NC(=O)c2cc3n(n2)C(C(F)(F)F)CC(c2ccc4c(c2)OCO4)N3)c1 (stereo not drawn)	nt	?	-12.8%	-0.7%
CC(C)COc1ccc(C(=O)Nc2sc3c(c2C(=O)O)CC(C)(C)OC3)cc1	5.8µM*	-17.6%	?	-0.1%
COc1ccc(-c2nc(-n3c(C)c(C(C)=O)c(C(C)=O)c3C)sc2C)cc1OC	-23.8%	?	-21.5%	0.6%
NNC(=O)c1oc2nc(-c3ccccc3)cc(-c3ccccc3)c2c1N	?	16.4µM*	18.1%	1.2%
Cc1cccc2cc(CN(Cc3ccco3)C(=O)c3ccncc3)c(=O)[nH]c12	-15.9%	11.2µM*	-2.1%	6.9%
CN(C)C(=O)CSc1nnc(-c2cc(-c3cccs3)nc3ccccc23)o1	?	11.6µM*	-13.6%	6.8%
COc1ccc(N(CC(=O)NC2CCCC2)C(=O)Cn2nnc(-c3ccc(F)cc3)n2)cc1	?	-28.5%	-8.3%	-0.1%
CCc1ccccc1-n1c(SCC(=O)Nc2ccc(C)cc2)nc2n[nH]c(C)c2c1=N	nt	nt	-17.5%	-0.8%
Cc1cc(C)cc(C(O)c2ncc(-c3cccc(C(F)(F)F)c3)[nH]2)c1 (stereo not drawn)	nt	nt	nt	-0.8%
CC(C)OCCCNc1ncnc2c1[nH]c1ccccc12	11.6µM*	9.2µM*	-22.1%	2.9%
COc1cc(-c2nc(-c3ccc(NC(=O)c4ccc(Br)o4)cc3)no2)cc(OC)c1OC	-33.1%	10.3µM*	-11.0%	0.3%
COc1ccccc1NC(=O)CCn1nc(-c2ccccc2)c2ccccc2c1=O	23.1µM*	nt	?	3.5%
OC[C@H]1O[C@@H](n2cnc3c(NCc4ccco4)ncnc32)[C@H](O)[C@@H]1O	8.2µM*	nt	?	?
CCOC(=O)C(C(=O)OCC)c1cc(Br)c2noc3c2c1C(=O)c1ccccc1-3	-17.9%	?	?	3.1%
COC(=O)c1cc(NC(=O)CN(c2ccccc2OC)S(=O)(=O)c2ccccc2)ccc1Cl	?	23.1µM*	1.9%	-0.5%
CC(C)c1cc(Cn2c3ccccc3c(=O)n2C(C)CBr)on1 (stereo not drawn)	nt	nt	nt	0.0%
O=c1c2cc([N+](=O)[O-])cc([N+](=O)[O-])c2[nH]n1-c1ccccc1	2.4%	-3.3%	16.4µM*	3.0%
Cc1ccc(-c2nn(-c3ccccc3)cc2C(=O)Nc2ccc(C)c(S(=O)(=O)N3CCOCC3)c2)cc1	-1.4%	?	11.3%	-0.3%
Cc1ccccc1-n1nc(C)c2cc(C(=O)N3CCN(S(=O)(=O)c4ccc(Cl)cc4)CC3)sc21	13µM*	?	-26.8%	2.9%
O=C(Nc1ccc(Cl)cc1)c1cc2nc(-c3ccco3)cc(C(F)(F)F)n2n1	4.2%	-1.8%	-1.4%	3.2%
Cc1ccc(CNC(=O)c2cc3c(C)nc4ccccc4c3o2)cc1	18.4µM*	14.6µM*	-1.8%	0.0%
COc1ccccc1NC(=O)COc1ccc(-c2nn(C)c(=O)c3ccccc23)cc1	?	16.4µM*	-7.0%	4.3%
COC(=O)c1ccccc1NC(=S)N(Cc1ccc2c(c1)OCO2)Cc1cc2cccc(C)c2[nH]c1=O	-10.8%	11.6µM*	2.3%	0.0%
COc1ccc(-n2c(SCC(=O)N3CCOCC3)nc3ccccc3c2=O)cc1	9.9%	?	-1.0%	-1.1%
